Bioassay records from PubChem BioAssay.
Most compounds without a hit are left out; they make up all but 3% or so of the library.
SENP7 block = SENP7 protease inhibitors, primary screen, biochemical, luminescence, uHTS. recombinant SENP7, Z-RLRGG-aminoluciferin luminescence, 40 min. 1.5% of 330,000 active. inhibition, % at 5 µM;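 active = inhibition above about 50% at the single test dose, limit read from the data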
PPC-1+TRAIL kill = compounds killing PPC-1 cancer cells with TRAIL present, primary screen, TRAIL potentiator project, ATPLite luminescence, uHTS | PPC-1 cells + TRAIL, ATPLite viability luminescence | cell killing (% activity), % at 4 µM or 5 µM | 0.41% of 220,000 active;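 active = cell killing above 50% in the first pass at 4 µM, then a duplicate retest at 5 µM averaging 50% or more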
TRAIL sens C8 = viability loss with TRAIL in NB7+C8 cells, primary screen, TRAIL sensitizer project, cell-based, ATPlite luminescence; AID 624354, 2012; inhibition (viability loss, TRAIL sensitization), % at 10 µM; 1% of 360,000 active;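 active = compounds causing at least 50% loss of cell viability in the single-dose screen, relative to plate controls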
SENP8 block-1 = human SENP8 protease inhibitors, primary screen, biochemical, fluorescence, Nedd8 protein substrate, uHTS; Sentrin-specific protease 8 (Homo sapiens), Q96LD8; recombinant SENP8; inhibition, % at 20 µM; 0.64% of 360,000 active; AID 602440, 2012; in the data active = inhibition mostly above about 40%, no sharp cut-off; inactive = mostly below about 27%
Target sequence (Q96LD8 whole entry, looked up): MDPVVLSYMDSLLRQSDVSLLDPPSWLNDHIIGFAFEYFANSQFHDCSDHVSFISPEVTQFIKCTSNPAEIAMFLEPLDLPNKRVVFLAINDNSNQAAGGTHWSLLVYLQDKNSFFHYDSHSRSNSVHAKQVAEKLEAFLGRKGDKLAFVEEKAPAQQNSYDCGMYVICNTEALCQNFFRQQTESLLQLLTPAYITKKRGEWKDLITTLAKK
SENP6 block = SENP6 protease inhibitors, primary screen, biochemical, luminescence, uHTS | 1.8% of 330,000 active | Recombinant SENP6 catalytic domain, aminoluciferin luminescence | inhibition, % at 10 µM;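 active = inhibition above about 50% at the single tested dose, limit read from the data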
SENP8 block-2 = SENP8 protease inhibitors, primary screen, biochemical, luminescence; Sentrin-specific protease 8 (Homo sapiens), Q96LD8; purified SENP8, Z-RLRGG-aminoluciferin cleavage; inhibition, % at 10 µM; 1.2% of 330,000 active; in the data active = inhibition above about 50%
SENP8 conf = SENP8 protease inhibitors, retest, confirmation, biochemical, luminescence, single concentration | shares compounds with SENP7 block | Recombinant SENP8, Z-RLRGG-aminoluciferin luminescence, 60 min | inhibition, % at 12.5 µM | 40% of 6,200 active | AID 488912, 2010;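 active = mean inhibition across replicates above about 50%, limit read from the data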
SENP6 confirm = SENP6 protease inhibitors, confirmation, biochemical, luminescence, single concentration. recombinant SENP6, Z-RLRGG-aminoluciferin luminescence. inhibition, % at 12.5 µM. shares compounds with SENP7 block. 58% of 6,200 active
SENP7 confirm = SENP7 protease inhibitors, retest, confirmation, biochemical, luminescence, single concentration; shares compounds with SENP7 block; recombinant SENP7, Z-RLRGG-aminoluciferin luminescence, 40 min; inhibition, % at 12.5 µM; 69% of 6,200 active
Casp3 select = caspase-3 protease inhibitors, confirmation, selectivity assay for SENP inhibitor project, biochemical, single concentration; AID 488918, 2010; shares compounds with SENP7 block; purified caspase-3, Z-DEVD-aminoluciferin luminescence, 60 min; inhibition, % at 12.5 µM; 60% of 6,200 active;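 active = mean inhibition above about 50%, limit read from the data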
Target sequence (P42574 28-227 limits assumed): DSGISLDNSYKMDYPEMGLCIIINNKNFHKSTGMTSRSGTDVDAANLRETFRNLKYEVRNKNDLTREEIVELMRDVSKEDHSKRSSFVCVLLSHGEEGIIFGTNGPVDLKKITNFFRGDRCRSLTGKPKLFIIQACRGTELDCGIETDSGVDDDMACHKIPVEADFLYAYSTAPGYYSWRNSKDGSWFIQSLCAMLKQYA
Luc interf = counter-screen for SENP inhibitors: luminescence interference. shares compounds with SENP7 block. Pre-incubated SENP8/Z-RLRGG-aminoluciferin, luciferase luminescence interference. inhibition, % at 12.5 µM. 39% of 6,200 active. AID 488919;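 active = mean inhibition above about 50% when retested at one dose, limit read from the data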
Of the large screens only hits and unclear results are named; the others gave an inactive call (follow-up assays come after a bar, where shown).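 The calls were made as follows, unless noted: active = mean inhibition above about 50% in the one-dose retest (limit read from the data); inactive = the rest.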

CCOC(=O)C1CCN(C(=O)c2ccc(C)o2)CC1	none (no result: PPC-1+TRAIL kill)
CCCSc1nn2c(=O)c3ccccc3nc2s1	SENP6 block 63.6 | SENP8 conf 67.2 | SENP6 confirm 65.1 | SENP7 confirm 88.9 | Casp3 select 82.7 | Luc interf 64.7
CC(NC(=O)C1CCN(C(=O)[C@@H]2Cc3ccccc3CN2)CC1)c1ccccc1 (some centres undefined)	none (no result: PPC-1+TRAIL kill)
O=C(COC(=O)c1ccccc1Nc1ccc(SC(F)F)cc1)NCc1ccco1	SENP6 block 65 | SENP8 conf inactive | SENP6 confirm inactive | SENP7 confirm inactive | Casp3 select inactive | Luc interf inactive
COc1ccc(S(=O)(=O)N2CCN(Cc3c[nH]c4ccccc34)CC2)cc1	none
Cc1oc(-c2ccccc2)nc1C(=O)OCC(=O)NC(C)c1ccccc1 (centres undefined)	none (no result: PPC-1+TRAIL kill)
Cc1ccc(-n2nc3ccc(N)cc3n2)cc1Cl	SENP6 block 90, SENP8 block-2 87 (no result: PPC-1+TRAIL kill) | SENP8 conf inactive | SENP6 confirm 63 | SENP7 confirm 76 | Casp3 select 63 | Luc interf inactive
CCC1CCCCN1C(=O)c1cc(COc2ccc(-n3cncn3)cc2)on1 (centres undefined)	none (no result: PPC-1+TRAIL kill)
COC(=O)c1cc(=O)nc(NNC(C)=O)s1	none (no result: SENP7 block, PPC-1+TRAIL kill, SENP6 block, SENP8 block-2)
COc1ccc(CNC(=O)Nc2ccc(C)cc2)cc1	none
C(=C\c1ccccc1)/C=N/Nc1nc2ccccc2s1	SENP6 block 51 | SENP8 conf inactive | SENP6 confirm inactive | SENP7 confirm inactive | Casp3 select inactive | Luc interf inactive
Cc1cc(NC(=O)c2cccs2)ncc1NC(=O)c1cccc(F)c1	none
Cc1oc2c(c1C(=O)O)C(=O)c1ccccc1C2=O	SENP8 block-1 45, SENP6 block 63 | SENP8 conf inactive | SENP6 confirm 52 | SENP7 confirm inactive | Casp3 select 51 | Luc interf inactive
CCOc1ccc(S(=O)(=O)N2CCCC(C(=O)N3CCCC3)C2)cc1 (centres undefined)	none (no result: PPC-1+TRAIL kill)
Clc1cccc(Cc2c(C3CCCCC3)nc3ccc(Cl)cn23)c1	none (no result: SENP7 block, PPC-1+TRAIL kill, SENP6 block, SENP8 block-2)
CC1Cc2ccccc2N1Cc1cccc([N+](=O)[O-])c1 (centres undefined)	none (no result: PPC-1+TRAIL kill)
CN(C)CCNC(=O)/C=N/O	none
Cc1cn(C2CCCCC2)c(=O)[nH]c1=O	none (no result: SENP7 block, PPC-1+TRAIL kill, SENP6 block, SENP8 block-2)
N=c1oc2ccccc2cc1C(=O)Nc1ccccc1	SENP7 block 92.6, SENP6 block 86.3, SENP8 block-2 89.0 (no result: PPC-1+TRAIL kill) | SENP8 conf inactive | SENP6 confirm 55.6 | SENP7 confirm 78.5 | Casp3 select inactive | Luc interf inactive
c1ccc(CN2CCN(c3ncccn3)CC2)cc1	none (no result: PPC-1+TRAIL kill)
Cc1cc(C(=O)Nc2ccccc2C(=O)O)oc1C	SENP6 block 64 (no result: PPC-1+TRAIL kill) | SENP8 conf 68 | SENP6 confirm 64 | SENP7 confirm 90 | Casp3 select 88 | Luc interf 73
O=C(Cc1cccs1)Nc1ccc(-c2nc3ccccc3[nH]2)cc1	SENP7 block 84, SENP6 block 59 | SENP8 conf inactive | SENP6 confirm inactive | SENP7 confirm 87 | Casp3 select 68 | Luc interf inactive
CN(C)S(=O)(=O)Oc1cccc(C(=O)Nc2cccc(Cl)c2)c1	SENP7 block 88.5, SENP6 block 50.6, SENP8 block-2 76.1 | SENP8 conf 85.1 | SENP6 confirm 85.2 | SENP7 confirm 96.7 | Casp3 select 69.0 | Luc interf 74.8
Oc1ccccc1/C=N/Nc1nc2ccccc2o1	SENP7 block 78.9, SENP6 block 82.5, SENP8 block-2 68.7 | SENP8 conf inactive | SENP6 confirm 61.9 | SENP7 confirm 92.5 | Casp3 select 66.2 | Luc interf inactive
Cc1ccccc1NC(=O)CSc1ccc(-c2cccnc2)nn1	none (no result: PPC-1+TRAIL kill)
Cc1cc(C(=O)Nc2nc3c(s2)CCCC3)cs1	SENP7 block 86.0, TRAIL sens C8 58.0, SENP6 block 83.7, SENP8 block-2 67.2 | SENP8 conf inactive | SENP6 confirm 74.6 | SENP7 confirm 97.7 | Casp3 select 83.7 | Luc interf inactive
O=C(Cn1ncc(Cl)c(Cl)c1=O)NC1CCS(=O)(=O)C1 (centres undefined)	none
O=C(COc1ccc(Cl)cc1)c1ccc(O)cc1O	SENP6 block 58 | SENP8 conf 54 | SENP6 confirm inactive | SENP7 confirm 72 | Casp3 select 67 | Luc interf 53
COc1ccc(-n2nc3cc(C)c(NC(=O)C(C)C)cc3n2)cc1	none (no result: SENP7 block, TRAIL sens C8, SENP8 block-1, SENP6 block, SENP8 block-2)
COc1ccccc1C(=O)NCC(=O)OCC(=O)c1cccc2ccccc12	none (no result: PPC-1+TRAIL kill)
COc1ccc(CCN(C)C(=S)Nc2cccc(C)c2)cc1OC	none (no result: PPC-1+TRAIL kill)
CCOc1ccc(/C=C\C(C)=N\O)cc1	SENP6 block 91, SENP8 block-2 84 | SENP8 conf 90 | SENP6 confirm 90 | SENP7 confirm 100 | Casp3 select 93 | Luc interf 90
O=C(Nc1ccccn1)c1cccs1	none
CCOc1ccc(N/C=C/C(=O)c2ccc(OC)cc2)c([N+](=O)[O-])c1	none
N/C(=N\OC(=O)c1ccc2c(c1)OCO2)c1ccc(Cl)cc1	SENP6 block 87.0, SENP8 block-2 76.1 | SENP8 conf inactive | SENP6 confirm 67.6 | SENP7 confirm 94.4 | Casp3 select 86.2 | Luc interf inactive
Cc1ccsc1/C=C1\Oc2cc(OCC(=O)c3ccccc3)ccc2C1=O	SENP6 block 60 | SENP8 conf inactive | SENP6 confirm inactive | SENP7 confirm inactive | Casp3 select inactive | Luc interf inactive
COc1ccc(Cn2c(N)c(C#N)c3nc4ccccc4nc32)cc1	none
